Measurements: the supplement of paper PMC12494721
Where a name gives a salt, the structure may show the parent alone.

Key:
Details in all cases: incubation time: 27 h, anaerobic, 37 °C;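 for the amine columns active = adjusted P below 0.05 in both replicates with a change the same way and a mean fold change under 0.8 or over 1.25; inactive = the rest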
[1] = test system: Clostridium sporogenes DSM 1664; assay: growth (OD595) fold change vs plate DMSO controls (fold change (ratio)); higher = more growth
Outline: (§1)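 Shaken 96-well cultures in mGAM, grown anaerobically for 27 h at 37 °C, were read at 595 nm. OD came from blank-subtracted readings, corrected for background with 20 µM compound solutions in water and scaled by a calibration factor of 5. Growth is the fold change versus the plate's median DMSO control. Values average 2 biological replicates, and any fold change above 1.5 is NA.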

Escherichia coli IAI1 [2] = assay: as above
Outline: as §1

[3] = test system: Klebsiella aerogenes DSM 30053; assay: as above
Outline: as §1

[4] = test system: Ruminococcus gnavus DSM 108212; assay: as above
Outline: as §1

[5] = test system: Klebsiella aerogenes DSM 30053; assay: fold change of Histamine concentration vs plate DMSO controls (fold change (ratio)); higher = more amine produced, active = hit call of the paper (significant change in both replicates, either direction)
Outline: (§2)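 Using LC–triple-quadrupole MS with dynamic MRM, amines were quantified against external calibration curves and corrected for drift within each batch. Samples were whole anaerobic mGAM cultures of four gut strains, grown 27 h at 37 °C from OD 0.1 before 1:1 dilution, extracted with cold acetonitrile/methanol containing 0.1% formic acid and centrifuged. Compounds were present at 20 µM final (sweeteners at 50 µM final). The numbers are fold changes versus plate DMSO controls, each the mean of 2 biological replicates.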

[6] = test system: Clostridium sporogenes DSM 1664; assay: fold change of Tryptamine concentration vs plate DMSO controls (fold change (ratio)); higher = more amine produced, active = hit call of the paper (significant change in both replicates, either direction)
Outline: as §2

[7] = test system: Ruminococcus gnavus DSM 108212; assay: as above
Outline: as §2

Escherichia coli IAI1 [8] = assay: fold change of Putrescine concentration vs plate DMSO controls (fold change (ratio)); higher = more amine produced, active = hit call of the paper (significant change in both replicates, either direction)
Outline: as §2

[9] = test system: Klebsiella aerogenes DSM 30053; assay: as above
Outline: as §2

Escherichia coli IAI1 [10] = assay: fold change of Cadaverine concentration vs plate DMSO controls (fold change (ratio)); higher = more amine produced, active = hit call of the paper (significant change in both replicates, either direction)
Outline: as §2

[11] = test system: Klebsiella aerogenes DSM 30053; assay: as above
Outline: as §2

[12] = test system: Ruminococcus gnavus DSM 108212; assay: fold change of 2-Phenylethylamine concentration vs plate DMSO controls (fold change (ratio)); higher = more amine produced, active = hit call of the paper (significant change in both replicates, either direction)
Outline: as §2

SMILES | growth [1] | growth (Escherichia coli IAI1 [2]) | growth [3] | growth [4] | fold change of Histamine concentration [5] | fold change of Tryptamine concentration [6] | fold change of Tryptamine concentration [7] | fold change of Putrescine concentration (Escherichia coli IAI1 [8]) | fold change of Putrescine concentration [9] | fold change of Cadaverine concentration (Escherichia coli IAI1 [10]) | fold change of Cadaverine concentration [11] | fold change of 2-Phenylethylamine concentration [12]
CCN1CCN(c2cc3c(cc2F)c(=O)c(C(=O)O)cn3C2CC2)CC1 [Enrofloxacin] (20 µM) | 0.0184 | 0.0344 | 0.107 | 1.29 | 0.0794 (active) | 0.0498 (active) | 0.982 (inactive) | 0.658 (inactive) | 0.619 (active) | 0.204 (active) | 0.938 (inactive) | 1.05 (inactive)
CCCCNC(=N)NC(=N)N [Buformin] (20 µM) | 1.02 | 0.988 | 0.986 | 1 | 1.03 (inactive) | 1.05 (inactive) | 0.934 (inactive) | 1.01 (inactive) | 1.01 (inactive) | 1.03 (inactive) | 1 (inactive) | 0.915 (inactive)
CC(C)(C)C(=O)C(Oc1ccc(Cl)cc1)n1ccnc1 (centres undefined) [Climbazole] (20 µM) | 1.22 | 1.05 | 1.07 | 0.922 | 0.96 (inactive) | 1.04 (inactive) | 0.979 (inactive) | 1.04 (inactive) | 1.02 (inactive) | 0.968 (inactive) | 1.01 (inactive) | 1.03 (inactive)
O=C(O)c1cc(=O)[nH]c(=O)[nH]1 [Orotic acid] (20 µM) | 1.11 | 0.979 | 1.01 | 1.22 | 0.955 (inactive) | 1.01 (inactive) | 0.967 (inactive) | 0.995 (inactive) | 1.01 (inactive) | 1.03 (inactive) | 0.993 (inactive) | 0.948 (inactive)
CCN(CCO)CCCC(C)Nc1ccnc2cc(Cl)ccc12 (centres undefined) [Hydroxychloroquine sulfate] (20 µM) | 1.08 | 0.955 | 0.95 | 0.855 | 1.09 (inactive) | 0.967 (inactive) | 0.991 (inactive) | 0.915 (inactive) | 1.04 (inactive) | 0.999 (inactive) | 0.982 (inactive) | 1.02 (inactive)
Cc1cccn2c(=O)c(-c3nnn[nH]3)cnc12 [Pemirolast potassium] (20 µM) | 0.934 | 0.984 | 0.975 | 0.807 | 1.03 (inactive) | 1.02 (inactive) | 1.01 (inactive) | 0.994 (inactive) | 1.01 (inactive) | 0.992 (inactive) | 1 (inactive) | 1.04 (inactive)
CC1(C)S[C@@H]2[C@H](NC(=O)C(c3ccccc3)S(=O)(=O)O)C(=O)N2[C@H]1C(=O)O (some centres undefined) [Sulbenicillin sodium salt] (20 µM) | 0 | 0.378 | 0.634 | 0 | 1.18 (inactive) | 0.0125 (active) | 0.086 (active) | 1.84 (inactive) | 0.969 (inactive) | 1.87 (active) | 1.08 (inactive) | 0.0641 (active)
N[C@@H]1CCCCN(c2c(F)cc3c(=O)c(C(=O)O)cn(C4CC4)c3c2Cl)C1 [Besifloxacin hydrochloride] (20 µM) | 0.0111 | 0.0312 | 0.191 | 0.266 | 0.189 (active) | 0.0464 (active) | 0.149 (active) | 0.814 (inactive) | 1.08 (inactive) | 0.267 (active) | 0.988 (inactive) | 0.166 (active)
COc1ccnc(C[S+]([O-])c2nc3cc(OC(F)F)ccc3[nH]2)c1OC (centres undefined) [Pantoprazole sodium] (20 µM) | 1.18 | 1.22 | 1 | 0.958 | 0.936 (inactive) | 1.05 (inactive) | 1.05 (inactive) | 1.25 (inactive) | 1.01 (inactive) | 0.98 (inactive) | 1.02 (inactive) | 1.07 (inactive)
CC(C)=CCOc1ccc(/C=C/C(=O)c2ccc(OCC=C(C)C)cc2OCC(=O)O)cc1 [Sofalcone] (20 µM) | 0.713 | 0.964 | 0.98 | 0.927 | 1 (inactive) | 0.425 (active) | 0.669 (active) | 1.01 (inactive) | 1 (inactive) | 1.03 (inactive) | 0.992 (inactive) | 0.689 (inactive)
CCc1nc(N)nc(N)c1-c1ccc(Cl)cc1 [Pyrimethamine] (20 µM) | 1.05 | 0.96 | 0.961 | 1.17 | 1.07 (inactive) | 1.01 (inactive) | 0.912 (inactive) | 0.792 (inactive) | 0.977 (inactive) | 1.32 (active) | 0.989 (inactive) | 0.819 (inactive)
CCc1nn(CCCN2CCN(c3cccc(Cl)c3)CC2)c(=O)n1CCOc1ccccc1 [Nefazodone hydrochloride] (20 µM) | 1.05 | 1.01 | 1.17 | 0.822 | 0.853 (inactive) | 0.922 (inactive) | 0.793 (active) | 0.996 (inactive) | 0.996 (inactive) | 1.03 (inactive) | 1.03 (inactive) | 0.824 (inactive)
